# Screening results deposited in PubChem by Broad Institute.
# Hits are enriched below; roughly 1.4% of the tested compounds scored in any of these assays.
# ARNT TACC3 PPI: ARNT/TACC3 interaction disruption; Q9Y6A5; AlphaScreen His-ARNT PAS-B/GST-TACC3 binding, luminescence; TACC3 fragment carries E629A point mutation; inhibition, % at 9.99 µM; hit rate 0.66% among 390,000; AID 623870;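 active = mean inhibition of replicates at least 50% and at least half of replicates each reaching 50%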
# F508del corr: correctors of CFTR F508del function in bronchial epithelial cells; activity (quench increase), % at 7.58 µM; CFBE cells, YFP halide quenching; stimulated with forskolin plus potentiator P3; % fluorescence drop versus neutral controls; hit rate 0.36% among 350,000;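 active = mean added fluorescence quench of at least 8% versus neutral control, with both replicates also reaching 8%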;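 note: cells transiently co-express mutant CFTR-F508del with the halide-sensitive YFP; corrector assay measuring rescue of mutant channel to the surface after 24 h compound exposure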
# C2C12 statin: suppressors of simvastatin-induced myotoxicity in C2C12 myotubes; rescue of ATP level, % at 7.49 µM; hit rate 0.78% among 330,000; AID 602340; ATP luminescence, 48 h; scaled: DMSO 0, geranylgeraniol control 100;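 active = mean ATP rescue above about 67%, or every replicate alone reaching that limit, limit read from the data, passing the limit was not always enough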;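 note: myotubes were challenged with 10 µM simvastatin during compound exposure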
# PglD inh: PglD (C. jejuni) enzyme inhibition; purified PglD enzyme, DTNB colorimetric CoA detection; inhibition, % at 12.5 µM; hit rate 0.098% among 360,000; AID 602405; in the data active = inhibition above about 16%, passing the limit was not always enough
# Numbers stand for hits; i = inactive; nt = no result given.
SMILES,ARNT TACC3 PPI,F508del corr,C2C12 statin,PglD inh
COCc1cn(CC[C@H]2CC[C@@H](NC(=O)c3ccc(F)cc3)[C@@H](CO)O2)nn1,i,i,i,i
CC(=O)N1CCc2cc(S(=O)(=O)N3CCOCC3)ccc21,i,nt,i,i
CS(=O)(=O)N[C@H]1C[C@@H]2O[C@H](CO)CC[C@@H]2O[C@@H]1CCc1ccc(-c2ccccc2F)cc1,nt,i,nt,nt
COc1cc(/C=C/C(=O)O)cc(S(=O)(=O)Nc2ccc3cn[nH]c3c2)c1OC,nt,8.8,i,i
CCNC(=O)[C@H]1[C@H](CO)[C@H]2Cn3c(ccc(-c4cncnc4)c3=O)[C@H]2N1C(=O)c1ccccc1F,i,i,i,i
O=C(CSc1ccc2nnc(-c3ccccn3)n2n1)Nc1ccccc1C(F)(F)F,52,i,nt,i
CN1C(=O)c2cc(NC(=O)c3ccc(F)cc3)ccc2OC[C@H]2O[C@@H](CC(=O)NC3CCC3)CC[C@H]21,i,i,i,i
CN1CCN(C(=O)C[C@@H]2C[C@H]3c4cc(NC(=O)Nc5ccccc5)ccc4O[C@H]3[C@@H](CO)O2)CC1,i,i,i,i
CCC(=O)N1CCc2cc(S(=O)(=O)CCC(=O)N3CCc4ccccc4C3)ccc21,nt,nt,76,i
COc1ccc(NC(=O)Nc2ccc3c(c2)C(=O)N([C@H](C)CO)C[C@H](C)[C@H](CN(C)Cc2ccc(Cl)c(Cl)c2)OCCCC[C@@H](C)O3)cc1,i,i,nt,i
CCCC(=O)NC(c1ccccc1Cl)c1ccc2cccnc2c1O (configuration not stated),i,i,i,i
O=C(NCCCn1ccnc1)c1ccc(Cl)cc1[N+](=O)[O-],nt,i,nt,nt
COc1ccc(-c2[nH]ncc2CNCC(C)(C)N2CCOCC2)cc1F,nt,i,88.3,i
CCOC(=O)c1sc(NC(=O)CNCc2cccnc2)c(C(=O)OCC)c1C,i,i,i,i
CC(C)c1nnc(NC(=O)c2cnccn2)s1,50,nt,i,i
COc1ccc(Cc2nc(C(=O)NCc3ccccc3OC)cs2)cc1,i,nt,i,i
O=C(O)CCCNc1cc(N2CCN(C(=O)c3ccco3)CC2)c2noc3c2c1C(=O)c1ccccc1-3,46,i,i,i
O=C(N/N=C/c1cc([N+](=O)[O-])ccc1O)C1CC1,54,i,i,i
COCCNc1nc(NC(C)C)nc2ccsc12,nt,i,i,i
C[C@@H]1CN([C@@H](C)CO)C(=O)c2cc(-c3ccc(C(=O)N(C)C)cc3)cnc2O[C@H]1CN(C)C(=O)C1CC1,i,i,i,i
O=c1cnc2ccccc2n1CC1CCCCC1,i,8.6,nt,nt
CCOC(=O)/C(=C\C=C1/Sc2cc(OCC)c(OCC)cc2N1CC)C(C)=O,51,nt,nt,i
CCCNC(=O)N1CC2(CN(C(=O)C3CCCCC3)C2)c2c([nH]c3cc(OC)ccc23)[C@H]1CO,nt,i,nt,nt
O=C(C[C@H]1C=C[C@H](NC(=O)c2ccc(F)cc2)[C@@H](CO)O1)NCCc1ccccc1,i,i,i,i
CC(=O)N1CCc2c(sc(NC(=O)c3ccc(S(=O)(=O)N(C)C)cc3)c2C#N)C1,i,i,i,i
SMILES,ARNT TACC3 PPI,F508del corr,C2C12 statin,PglD inh
C[C@@H]1CN([C@@H](C)CO)C(=O)c2cc(C3=CCCC3)cnc2O[C@H]1CN(C)C(=O)Cc1ccncc1,i,i,i,i
O=C(Oc1c(CN2CCOCC2)cc(Cl)c2cccnc12)c1ccccc1F,66,i,nt,nt
C[C@@H]1CCCCO[C@@H](CN(C)C)[C@H](C)CN([C@@H](C)CO)C(=O)c2cc(N(C)C)ccc2O1,nt,i,nt,nt
Cc1cccc(NC(=O)c2onc3c2CCCC3)c1C,i,nt,72.8,i
O=C(OCC(=O)N1CCOCC1)c1ccccc1OCc1ccc(Cl)cc1,i,i,i,i
C[C@@H]1CN([C@@H](C)CO)C(=O)c2cc(C3=CCCC3)cnc2O[C@H]1CN(C)C(=O)c1ccncc1,i,i,i,i
O=C1C(Nc2ccc(O)cc2)=C/C(=N/S(=O)(=O)c2cccs2)c2ccccc21,67,i,nt,nt
COCc1cn(CC[C@H]2CC[C@H](NC(=O)c3ccccc3)[C@H](CO)O2)nn1,i,i,i,i
Cc1noc(NS(=O)(=O)c2ccc(N/C=C\C(=O)c3ccccc3)cc2)c1C,i,12,nt,nt
Cc1cc(NC(=O)COC(=O)C2CCN(C(=O)c3ccc(Cl)cc3)CC2)no1,nt,nt,111.1,i
Cc1cc(=O)[nH]c(N/N=C/c2ccc(O)c(O)c2)n1,67,i,nt,nt
CNC(=O)COC(=O)c1nc(-n2nc(C)cc2C)ccc1Cl,i,nt,80.0,i
Cc1nc(CSc2ccc(Cl)cc2)cc(N2CC(C)OC(C)C2)n1 (configuration not stated),i,i,107,i
Cn1nc(C(=O)Nc2cccnc2)c2ccccc2c1=O,45.6,nt,i,i
O=c1ccc(-c2ccc(S(=O)(=O)NCC3CCN(Cc4ccccc4F)CC3)s2)n[nH]1,50,i,i,i
